JMJD2A Tudor inh – JMJD2A Tudor domain (human) inhibition. O75164. AlphaScreen JMJD2A-Tudor / H3K4me3 peptide binding. Potency, µM (top dose mostly 114 µM), inactives show at the highest dose activity change, negative = inhibition, actives largely listed as inhibitors. 4.4% of 390,000 active; note: % is set by controls: 0 for no effect and ±100 for the full control effect; nearly all actives have a fitted effect of over 50% in size
G9a inh – inhibitors of human histone lysine methyltransferase G9a; G9a H3K9 monomethylation, AlphaScreen, 2 h; Potency, µM (doses to about 102 µM), inactives show at the top dose activity, negative = inhibition, most hits filed as inhibitors; 8.8% of 350,000 active; note: % is set by controls: 0 for no effect and ±100 for the full control effect; nearly all actives have a fitted effect of over 75% in size
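Readings reflect AlphaScreen signal from monomethyl-H3K9 antibody detection. HMT at 20 nM; substrate b-H3K9 500 nM; cofactor SAM 20 uM; 2 h RT reaction; compounds tested as titrations in qHTS with 15 min preincubation.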
VDR inh – inhibitors of human vitamin D receptor | P11473 | VDR-SRC2-3 peptide fluorescence polarization, 2 h | Potency, µM, for inactives: max response, negative = inhibition, actives largely listed as inhibitors | 0.93% of 400,000 active | AID 504847; note: % is set by controls: 0 for no effect and ±100 for the full control effect
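After 23 nl compound addition and a short centrifugation, plates sat for 2 hours at ambient temperature; polarization of fluorescence then indicated loss of VDR binding to peptide SRC2-3.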
HP1b binding inh – inhibitors of HP1-beta chromodomain binding to methylated histone tails; P83916; Potency, µM (highest dose often 114 µM), for the others: at the top dose activity change, negative = inhibition, hits mostly inhibitors; 0.56% of 390,000 active; AlphaScreen HP1-beta / biotin-H3K9me3 peptide binding; AID 540317; note: nearly all actives have a fitted effect of over 70% in size
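AlphaScreen: HP1-beta (50 nM) preformed 30 min with biotin-H3(1-18)K9me3 peptide (50 nM) in PBS pH 7.4, 0.01% Tween-20. Compound added for 30 min at RT, then streptavidin donor/nickel chelate acceptor beads (10 ug/mL) for 30 min.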
BAZ2B block – BAZ2B (human) inhibition; Q9UIF8; AlphaScreen BAZ2B-H3K14Ac peptide displacement; Potency, µM (titrated, usually from 114 µM), inactives show top-dose activity change, negative = inhibition, most hits filed as inhibitors; 4.4% of 360,000 active; AID 504333; note: % is set by controls: 0 for no effect and ±100 for the full control effect; nearly all actives have a fitted effect of over 60% in size
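AlphaScreen luminescence quantifies BAZ2B engagement of H3K14Ac peptide; the protein and biotinylated peptide are both at 50 nM final, buffer PBS pH 7.4 with 0.01% Tween-20, all steps at room temperature.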
PLK1 PBD block – inhibitors of human PLK1 polo-box domain binding; P53350; Potency, µM, without a hit: max response, negative = inhibition, hits mostly inhibitors; 2.8% of 360,000 active; Plk1 PBD binding of FITC phosphopeptide, fluorescence polarization; note: series mostly up to about 57 µM; % is set by controls: 0 for no effect and ±100 for the full control effect; nearly all actives have a fitted effect of over 65% in size
Target sequence (P53350 whole entry, looked up, the tested form may be a part): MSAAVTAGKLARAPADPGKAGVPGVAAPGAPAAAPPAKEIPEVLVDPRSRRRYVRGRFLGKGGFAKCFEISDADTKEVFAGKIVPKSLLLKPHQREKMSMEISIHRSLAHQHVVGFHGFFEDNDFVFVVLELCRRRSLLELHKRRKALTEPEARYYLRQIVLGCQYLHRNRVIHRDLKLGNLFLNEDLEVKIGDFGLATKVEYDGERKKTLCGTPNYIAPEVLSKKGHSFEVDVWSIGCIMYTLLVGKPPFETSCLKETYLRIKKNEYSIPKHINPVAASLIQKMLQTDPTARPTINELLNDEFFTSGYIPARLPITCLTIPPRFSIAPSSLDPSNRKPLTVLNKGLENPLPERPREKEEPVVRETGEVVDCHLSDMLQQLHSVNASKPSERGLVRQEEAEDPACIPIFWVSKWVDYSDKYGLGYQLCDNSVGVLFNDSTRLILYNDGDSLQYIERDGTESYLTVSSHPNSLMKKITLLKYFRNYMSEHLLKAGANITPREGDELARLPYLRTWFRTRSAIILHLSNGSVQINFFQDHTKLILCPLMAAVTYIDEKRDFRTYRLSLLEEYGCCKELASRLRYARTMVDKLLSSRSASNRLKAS
* = called active by the depositor; ! = not active in a repeat; [ ] = another dose, or the depositor's remark. Shown are actives, neighbours in structure and some others; about 11% of the full set was active somewhere. Calls come from the whole dose curve; as a rule, active = well fitted curve in the direction sought with a large enough effect; inconclusive = small, poorly fitted or top-dose-only effect, or another doubt; inactive = no such curve, though single readings can be large; an effect the other way counts as inactive or inconclusive. Potency is the fitted concentration of half-maximal effect.

`COc1ccc(C2CC(=O)N(CC(=O)NCC3CCCO3)c3ccccc3S2)cc1` (stereo unspecified) gave JMJD2A Tudor inh -14%, G9a inh 10%, VDR inh -2%, HP1b binding inh 20%, BAZ2B block 6% and PLK1 PBD block -16%.
`Cc1cc(F)ccc1NC(=O)CCc1c(C)nn(-c2ccc(N3CCCCC3)nn2)c1C` gave JMJD2A Tudor inh inconclusive, G9a inh inconclusive, VDR inh -28%, HP1b binding inh 3%, BAZ2B block -36%[57.1 µM] and PLK1 PBD block 21µM*.
For COC(=O)c1ccc(C2NC(=O)c3c(sc(C)c3C)N2)cc1 (stereo unspecified) the results were JMJD2A Tudor inh -18%, G9a inh 5.6µM*, VDR inh -10%, HP1b binding inh 11%, BAZ2B block 0% and PLK1 PBD block 27µM*.
Screening O=C(CCl)N1CCCC1c1ccc2c(c1)OCCO2 (stereo unspecified) returned JMJD2A Tudor inh inconclusive, G9a inh -31%, VDR inh inconclusive, HP1b binding inh -18%[57 µM], BAZ2B block -37% and PLK1 PBD block 27µM*.
For O=C(NC(=S)N1CCOCC1)c1ccc([N+](=O)[O-])cc1 the results were JMJD2A Tudor inh -6%, G9a inh 8.9µM*, VDR inh -10%, HP1b binding inh 44%, BAZ2B block inconclusive and PLK1 PBD block -13%.
`Cc1cc(NC(=O)CSc2nnc(-c3ccc([N+](=O)[O-])cc3)o2)no1` gave JMJD2A Tudor inh 89µM*, G9a inh 77%, VDR inh -14%, HP1b binding inh 47%, BAZ2B block 22µM* and PLK1 PBD block -12%.
Cc1cccc(NC(=O)CCN2C(=O)C3C4C=CC(C4)C3C2=O)n1 (stereo unspecified) was read as JMJD2A Tudor inh -12%[11.4 µM], G9a inh -5%, VDR inh 0%, HP1b binding inh -1%, BAZ2B block -3% and PLK1 PBD block 12µM*.
Screening COc1ccc(CNC(=O)CSc2nc(SC)ns2)cc1 returned JMJD2A Tudor inh -13%, G9a inh 45µM*, VDR inh 4%, HP1b binding inh 22%, BAZ2B block -7% and PLK1 PBD block -9%.
Fc1ccc(-n2[nH]nnc2=S)cc1N1CCCC1 was read as JMJD2A Tudor inh 79µM*, G9a inh inconclusive, VDR inh -36%, HP1b binding inh inconclusive, BAZ2B block inconclusive and PLK1 PBD block inconclusive.
Screening COC(CN(C)C(=O)C1CCC(CNS(=O)(=O)c2ccccc2)CC1)OC (stereo unspecified) returned JMJD2A Tudor inh -9%, G9a inh -2%, VDR inh -7%, HP1b binding inh 26%, BAZ2B block 4% and PLK1 PBD block -5%.
For C[C@@H]1C(=O)O[C@H]2C[C@@]34[C@H]5C[C@@H](C(C)(C)C)[C@]36[C@H](OC(=O)[C@H]6O)O[C@]4(C(=O)O5)[C@]21O the results were VDR inh 7%.
Cc1cc(C)n2nc(C(=O)Nc3cccnc3)nc2n1 was read as JMJD2A Tudor inh -13%, G9a inh -27%[12.7 µM], VDR inh -3%, HP1b binding inh 24%, BAZ2B block 16% and PLK1 PBD block -4%.
For OC(C#CCN1CCOCC1)(c1ccccc1)C1CC1 (stereo unspecified) the results were JMJD2A Tudor inh -22%, G9a inh 45µM*, VDR inh -14%, HP1b binding inh 22%, BAZ2B block inconclusive and PLK1 PBD block -3%.
`O=C(Cn1cnc2onc(-c3ccc(F)cc3)c2c1=O)Nc1cccc(C(F)(F)F)c1` gave JMJD2A Tudor inh -6%, G9a inh -21%[59 µM], VDR inh 25%, HP1b binding inh 36% and BAZ2B block 13%[57.1 µM].
Screening CCOc1ccc(CNC(=O)C2CCN(S(=O)(=O)N3CCC(C)CC3)CC2)cc1OC returned JMJD2A Tudor inh -23%, G9a inh -2%[59 µM], VDR inh 2%, HP1b binding inh 11%, BAZ2B block 1% and PLK1 PBD block -2%.
`CCCCOC(=O)c1ccc(Nc2nc3ccccc3c3nnc(C)n23)cc1` gave JMJD2A Tudor inh -7%, G9a inh -4%[59 µM], VDR inh -1%, HP1b binding inh 23% and BAZ2B block -13%.
Screening N#CC1=C(c2ccc(-c3ccccc3)cc2)COC1=O returned JMJD2A Tudor inh -15%[11.4 µM], G9a inh 11µM*, VDR inh 53%, HP1b binding inh -22%, BAZ2B block -26% and PLK1 PBD block inconclusive.
`Cc1cc(C)c(O)c(CN(C)Cc2cc(Cl)cc(Cl)c2O)c1` gave JMJD2A Tudor inh inconclusive, VDR inh 4%, HP1b binding inh inconclusive and PLK1 PBD block -9%.
For O=C(NC1CCCC1)C(c1ccc(Cl)cc1)N1CCc2ccccc21 (stereo unspecified) the results were JMJD2A Tudor inh -11%, G9a inh -11%, VDR inh 89µM*, HP1b binding inh 36%, BAZ2B block 11% and PLK1 PBD block 0%.
For CCOc1ccc(C(=O)CCC(=O)N(CC)CC(=O)NCc2ccc(Cl)cc2)cc1 the results were JMJD2A Tudor inh -13%, G9a inh 38%, VDR inh 0%, HP1b binding inh 18%, BAZ2B block -14% and PLK1 PBD block -2%.
`CCc1ccc(NC(=O)Cn2c(=O)n(-c3ccc(Cl)c(Cl)c3)c(=O)c3c(C)c(C)sc32)cc1` gave JMJD2A Tudor inh -18%, G9a inh -31%[59 µM], VDR inh -10%, HP1b binding inh 14% and BAZ2B block 0%.
Screening COc1cc(/C=C2\CCCc3c2nc2ccccc2c3C(=O)O)cc(Br)c1O returned JMJD2A Tudor inh -10%, G9a inh 40µM*, VDR inh -1%, HP1b binding inh 16%, BAZ2B block inconclusive and PLK1 PBD block -6%.
O=C(N/N=C/c1cccnc1)c1ccccc1 was read as JMJD2A Tudor inh -11%, G9a inh 14%, VDR inh -26%, HP1b binding inh 19%, BAZ2B block 5% and PLK1 PBD block -3%.
For COC(=O)c1cc(NC(=O)Cc2cccs2)cc(C(=O)OC)c1 the results were JMJD2A Tudor inh 45µM*, G9a inh inconclusive, VDR inh -5%, HP1b binding inh inconclusive, BAZ2B block 50µM* and PLK1 PBD block inconclusive.
Screening CC(=O)c1cc(F)c(N2CCCCCC2)cc1C returned JMJD2A Tudor inh 67%, G9a inh 46%[59 µM], VDR inh 17%, HP1b binding inh 137%, BAZ2B block -1% and PLK1 PBD block -2%.
Screening CCN(CC)S(=O)(=O)c1cccc(-c2nc3n(n2)Cc2ccccc2-3)c1 returned JMJD2A Tudor inh -32%, G9a inh 50µM*, VDR inh 5%, HP1b binding inh 24%, BAZ2B block -33% and PLK1 PBD block -6%.
For CC(C)C[C@H](NC(=O)CCn1nnc2ccccc2c1=O)C(=O)O the results were JMJD2A Tudor inh inconclusive, G9a inh -5%, VDR inh -11%, HP1b binding inh 16%, BAZ2B block -2% and PLK1 PBD block 19µM*.
